Screening data from PubChem.
This excerpt belongs to a sample that is enriched for hits.
Sm TGR block = S. mansoni TGR enzyme inhibition | Potency, µM (titrated, usually from 114 µM), hits mostly inhibitors | Q962Y6 | AID 485364 | 360,000 compounds, 3% hits | purified TGR, DTNB reduction, TNB absorbance 405 nm; further: nearly all actives have a fitted effect of over 60% in size
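Kinetic colorimetric format: TGR-catalysed, NADPH-driven DTNB reduction monitored via TNB absorbance. Enzyme dispensed at 20 nM; compound exposure 15 min at room temperature before reaction start.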
Cycloheximide cs = counter-screen hit for Shiga toxin inhibitors, cycloheximide; 300,000 compounds, 12% hits; cell reporter, cycloheximide protein synthesis inhibition counterscreen; max response, %; in the data active means max response mostly above about 13%, no sharp cut-off; inactive means mostly below about 14%; further: read at 38.3 µM for the half of the compounds with a filed dose
LmPK inhibitor = LmPK (Leishmania mexicana) enzyme inhibition. Q27686. purified LmPK, Kinase-Glo ATP luminescence, 1 h. Potency, µM (titrated, usually from 57.5 µM), actives largely listed as inhibitors. 290,000 compounds, 0.37% hits. AID 1721
Target sequence (Q27686 whole entry, looked up): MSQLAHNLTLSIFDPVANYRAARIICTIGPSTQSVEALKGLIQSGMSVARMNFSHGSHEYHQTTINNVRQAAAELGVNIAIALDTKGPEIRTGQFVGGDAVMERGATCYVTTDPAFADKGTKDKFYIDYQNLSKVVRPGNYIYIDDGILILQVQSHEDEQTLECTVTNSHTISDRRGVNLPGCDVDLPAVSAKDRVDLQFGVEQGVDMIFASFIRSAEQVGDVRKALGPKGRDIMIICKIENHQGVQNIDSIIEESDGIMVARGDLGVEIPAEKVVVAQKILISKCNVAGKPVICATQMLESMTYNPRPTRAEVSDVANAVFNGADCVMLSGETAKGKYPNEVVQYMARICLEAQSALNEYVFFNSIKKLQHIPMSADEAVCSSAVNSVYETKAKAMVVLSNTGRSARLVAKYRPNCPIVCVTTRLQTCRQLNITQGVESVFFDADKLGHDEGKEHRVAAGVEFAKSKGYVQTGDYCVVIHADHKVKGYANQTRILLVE
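qHTS format; LmPK 0.1 nM; substrates PEP 0.5 mM and ADP 0.1 mM. One-hour room-temperature incubation, then coupled luciferase luminescence; 0.5 nM enzyme wells mark activation.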
Giardia FBPA inh = Giardia lamblia aldolase inhibition. Potency, µM (top dose mostly 59.6 µM), most hits filed as inhibitors. A8B2U2. 290,000 compounds, 0.71% hits. AID 2451. purified Giardia FBPA; further: nearly all actives have a fitted effect of over 55% in size
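40 nM FBPA preincubated 10 min at RT with compound (up to 57.5 uM final), then substrate plus GAPDH/TPI/NAD/arsenate coupling and diaphorase/resazurin added. Fluorescence read after 20 min at RT, 525/598 nm.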
Shiga inhibitor = Shiga toxin inhibition | Vero cells, Shiga toxin protein synthesis inhibition reporter | inhibition, % at 38.7 µM | 290,000 compounds, 9.2% hits | AID 2315; in the data active means inhibition mostly above about 28%, no sharp cut-off; inactive means mostly below about 43%
TbPYK inhibitor = inhibitors of Trypanosoma brucei pyruvate kinase. Q57TT1. TbPYK enzyme, Kinase-Glo Plus ATP luminescence, 45 min. Potency, µM (series often up to 76.8 µM), actives largely listed as inhibitors. 410,000 compounds, 0.12% hits; further: nearly all actives have a fitted effect of over 50% in size
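Screened from lowest to highest concentration, compounds were pinned into TbPYK/substrate mixtures, and ADP (130 uM final) was added. Plates sat at room temperature for 45 min prior to Kinase-Glo Plus detection by luminescence.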
A number is an active result; n = inactive; u = inconclusive; x = no result shown; [ ] = dose if it differs, or a comment. Unless noted, the call rests on the fitted dose curve; in most records, active means well fitted curve in the direction sought with a large enough effect; inconclusive means small, poorly fitted or top-dose-only effect, or another doubt; inactive means no such curve, though single readings can be large; an effect the other way counts as inactive or inconclusive.

SMILES	Sm TGR block	Cycloheximide cs	LmPK inhibitor	Giardia FBPA inh	Shiga inhibitor	TbPYK inhibitor
Cn1c(Cc2ccccc2)n[nH]c1=S	n	n	n	n	n	n
CSc1ccc(CNc2ccc(C)c(C)c2)cc1	n	25	n	n	79	n
FC(F)Oc1ccc(/C=N/N2CCCCC2)c(OC(F)F)c1	n	32	n	n	79	x
c1ccc(-n2ncc3c(NCCN4CCOCC4)ncnc32)cc1	n	22.0	n	n	71.9	n
O=C(Nc1ccc2ncccc2c1)Nc1ccc2ncccc2c1	n	18.7	n	n	46.8	n
O=C(N/N=C/c1sc2ccccc2c1O)c1cccc2ccccc12	n	25	n	n	n	n
Cc1ccc(N2NC3(CCN(C(N)=O)CC3)NC2=O)cc1	39.8µM	n	n	n	n	n
CN(CC(=O)Nc1cccc(F)c1)C(=O)CCNC(=O)c1ccc(Br)cc1	n	21.5	n	x	n	n
CN1CCc2c(sc(NC(=O)c3ccc(S(=O)(=O)N4CCCC4)cc3)c2C(N)=O)C1	100µM	n	n	x	n	n
CCOc1ccc(OCCOc2ncnc3ccccc23)cc1	n	41	n	n	n	n
CCOCN(C(=O)Cn1cnc2cc(C)c(C)cc21)c1c(C)cccc1CC	n	x	x	x	x	n
CCOc1ccc(C(=O)NCc2ccc3c(c2)CCN3C(=O)c2ccc(C)cc2)cc1OCC	n	x	x	x	x	n
O=C(Nc1cnc2ccccc2c1)N1CCOCC1	n	42.4	n	n	64.0	n
c1cncc(CNc2ncncc2-c2ccc3c(c2)OCO3)c1	x	x	x	n	x	x
CCOc1ccc(C(=O)N(CC)CC(=O)Nc2ccc3c(c2)OCCO3)cc1	n	x	x	x	x	n
Cc1ccc(C(=O)CSc2nnc(-c3ccco3)n2Cc2ccccc2)cc1	n	22.4	n	n	n	u
O=C(NN=C1CCCCCCCCCCC1)c1cccnc1	n	n	n	n	n	n
Cc1ccc(NC(=O)CN2C(=O)CSc3ccc(S(=O)(=O)N4CCCC4)cc32)cc1F	n	x	x	x	x	n
C=CCSc1nncn1/N=C/c1ccc(OC)cc1	n	37	n	n	76	n
COc1cccc([C@@H]2Oc3ccc(Br)cc3[C@H](O)[C@H]2O)c1	x	x	x	n	x	x
Nc1nnnn1CC(=O)N/N=C/c1cccs1	n	17	n	n	n	n
CC1(C)NC(=O)N(c2ccc([N+](=O)[O-])c(C(F)(F)F)c2)C1=O	n	x	x	n	x	n
CC(C)C(=O)Nc1nnc(CCc2nnc(NC(=O)C(C)C)s2)s1	n	n	n	n	n	n
Cc1c(NC(=O)c2cn3ccccc3n2)cccc1-n1cnnn1	n	15	n	n	n	n
CO/N=C(/C(=O)N[C@@H]1C(=O)N2C(C(=O)O)=C(COC(N)=O)CS[C@H]12)c1ccco1	x	x	x	x	x	n
SMILES	Sm TGR block	Cycloheximide cs	LmPK inhibitor	Giardia FBPA inh	Shiga inhibitor	TbPYK inhibitor
CC1CC=CC2C1C(=O)N(Cc1ccccc1)C2c1ccc2ccccc2c1 (stereo not given)	x	n	x	n	n	x
CC1(C)c2ccccc2-c2nc3ccccc3cc2C1O (stereo not given)	n	18.1	n	n	n	n
CCSc1nnc(NC(=O)c2cnccn2)s1	n	n	n	n	n	n
COc1ccc(N2CCN(C(=O)c3cc(=O)c4cc(C)ccc4o3)CC2)cc1	n	n	n	n	n	n
COc1ccc(CSc2nc3ccccc3c(=O)[nH]2)cc1F	n	n	n	n	n	n
CC(=O)NC(CCS(C)(=O)=O)C(=O)Nc1ccccc1 (stereo not given)	n	n	n	n	n	n
CCCCCCn1c(/C=C/c2ccccc2)nc2ccccc21	n	46.8	x	x	101.3	n
CCN1C(=O)/C(=C2\Sc3ccccc3N2CC)OC1=S	n	n	n	n	n	n
O=C(c1ccco1)N1CCN(C(=O)c2cn(-c3ccccc3)nc2-c2ccc(F)cc2)CC1	n	x	x	x	x	n
CCCS(=O)(=O)c1cn2cccc(N)c2c1S(=O)(=O)CCC	22µM	n	n	u	n	n
O=C(Nc1ccc(N2CCOCC2)cc1)C1CCCCC1	n	n	n	n	85	n
O=C(Cc1cccs1)NCc1ccc2c(c1)OCO2	n	17	n	n	53	n
CO[C@H]1COC(=O)[C@H](C)NC(=O)C/C=C\[C@@H](C)[C@@H](NS(=O)(=O)c2ccc(C)cc2)COC(=O)C/C=C\[C@@H]1C	x	x	x	n[12.9 µM]	x	x
Cc1cc(NC2CCCCC2)nc(-c2ccccc2O)n1	n	14.7	n	n	n	n
Cc1cc(C)n(CCNS(=O)(=O)c2ccccc2)n1	n	n	n	n	n	n
CS(=O)(=O)CCCCN=C=S	x	x	x	n	x	x
CCC/C(=N/NC(=O)c1cccc(Cl)c1)c1ccccc1	n	59	n	n	80	n
CCCn1nc([N+](=O)[O-])c(C(C#N)c2nc3ccccc3s2)c(Cl)c1=O (stereo not given)	1.26µM	n	u	n	n	n
COc1ccc(/C(O)=C2/C(=O)C(=O)N(CCN3CCOCC3)C2c2ccccn2)cc1 (stereo not given)	22.4µM	33.2	n	u	54.3	n
C#CCNC(=O)C1=C[C@H](c2csc3ccccc23)C[C@H](OCCCCO)O1	45µM	n	n	n	n	n
O=C(NC(=S)Nc1ccccc1N1CCCC1)c1ccc(F)cc1	n	n	n	n	n	n
Cc1cccc(C(=O)NCc2ccco2)c1	45µM	n	n	n	x	n
CCOC(=O)c1cccc(Nc2ncnc3ccccc23)c1	n	25.4	n	n	32.2	n
O=C(NNC(=S)NC1CCCCC1)c1ccccc1O	n	16	n	n	62	n
CCc1c2c(nc3ccc(OC)cc13)-c1nc3ccccc3c(=O)n1C2	x	n	x	n	n	x
SMILES	Sm TGR block	Cycloheximide cs	LmPK inhibitor	Giardia FBPA inh	Shiga inhibitor	TbPYK inhibitor
CCC(C)(C)n1nnnc1C(c1cc2cccc(C)c2[nH]c1=O)N1CCCC1 (stereo not given)	10µM	n	n	n	n	n
Cc1cc(N)c(-n2cc3c(=O)n(C)c(=O)n(C)c3c2)cc1C	n	39.9	u	n	n	n
CCOC(=O)C1CCN(C(=O)Cn2nc(CC)n3c(cc4occc43)c2=O)CC1	n	x	x	x	x	n
COc1ccc(/C=N/n2nnnc2N)c(OC)c1	n	23	n	n	28	n
C#CC(CC)(CC)NC(=S)Nc1ccc(S(N)(=O)=O)cc1	n	12.4	n	n	44.2	n
COC(=O)CSc1[nH]c2cc(C)ccc2c1[N+](=O)[O-]	n	n	n	n	n	n
